“And” between values parts separate entries of the source, which are not always exact repeats. Equal values may be shown once. Results filed as inconclusive are left out. The source made the active and inactive calls. The calls were made as follows, unless noted: active = hit-call score of the fitted dose curve at least 0.9, where 1 is the maximum; inconclusive = response in the unintended direction; inactive = score below 0.9.
Assays:
[1] = molecular target: Cellular tumor antigen p53 (Homo sapiens) (UniProt P04637); test: TOX21_p53_BLA_p2_ratio: Tox21 HCT-116 p53 Agonism Beta-lactamase Assay, Ratio, Phase 2 (AID 2283592)
In short: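 HCT116 p53-bla; 4000 cells/well; 5 h pre-incubation; cpd in DMSO, 217-fold dilution; 16 h 37C/5% CO2; CCF4-AM 2 h RT; Ex 405, Em 460/530 ratio; DMSO = baseline; positive fitting direction.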

[2] = TOX21_p53_BLA_p3_viability: Viability Assessment in the Tox21 HCT-116 p53 Agonism Beta-lactamase Assay, Phase 3 (AID 2283593);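 also: cells exposed to compound for 16 h before reading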
In short: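 HCT-116 cells (4000/well) rested 5 h at 37C, then got DMSO compounds by pin tool (217-fold dilution) for 16 h at 37C, 5% CO2. After the bla read, CellTiter-Glo was added and luminescence read at 30 min, room temperature.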

[3] = molecular target: Cellular tumor antigen p53 (Homo sapiens) (UniProt P04637); test: TOX21_p53_BLA_p3_ratio: Tox21 HCT-116 p53 Agonism Beta-lactamase Assay, Ratio, Phase 3 (AID 2283596)
In short: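 HCT116 p53-bla cells (4000/well) given compound in DMSO (217-fold dilution) after 5 h, incubated 16 h at 37C. CCF4-AM substrate 2 h at room temperature; 460/530 nm emission ratio, gain fitted against DMSO.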

[4] = TOX21_p53_BLA_p4_viability: Viability Assessment in the Tox21 HCT-116 p53 Agonism Beta-lactamase Assay, Phase 4 (AID 2283597);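 also: hits lower the luminescence signal meaning cytotoxicity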
In short: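 Cells plated, 5 h pre-incubation; DMSO compounds pinned (217-fold dilution); 16 h, 37C/5% CO2; CCF4-AM 2 h RT; CellTiter-Glo 30 min RT; luminescence read.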

[5] = molecular target: Cellular tumor antigen p53 (Homo sapiens) (UniProt P04637); test: TOX21_p53_BLA_p5_ratio: Tox21 HCT-116 p53 Agonism Beta-lactamase Assay, Ratio, Phase 5 (AID 2283599)
In short: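 HCT-116 cells carrying a p53-inducible beta-lactamase reporter were seeded at 4000 cells/well and dosed after 5 h with compound in DMSO (217-fold dilution). After 16 h at 37C, CCF4-AM substrate was added for 2 h, and the 460/530 nm emission ratio was scored as gain-of-signal versus DMSO.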

[6] = TOX21_p53_BLA_p5_viability: Viability Assessment in the Tox21 HCT-116 p53 Agonism Beta-lactamase Assay, Phase 5 (AID 2283600)
In short: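 4000 cells/well; 5 h pre-incubation; DMSO compounds pin-transferred, 217-fold dilution; 16 h, 37C/5% CO2; CCF4-AM 2 h RT; CellTiter-Glo 30 min RT; luminescence.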

[7] = molecular target: Cellular tumor antigen p53 (Homo sapiens) (UniProt P04637); test: TOX21_p53_BLA_p4_ratio: Tox21 HCT-116 p53 Agonism Beta-lactamase Assay, Ratio, Phase 4 (AID 2283601)
In short: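 HCT116 cells carrying an inducible beta-lactamase reporter were plated at 4000 cells/well, rested 5 h, then exposed to compounds in DMSO (217-fold dilution) for 16 h at 37C. CCF4-AM substrate was loaded 2 h at room temperature; 460/530 nm emission ratio scored gain-of-signal versus DMSO.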

[8] = TOX21_p53_BLA_p2_viability: Viability Assessment in the Tox21 HCT-116 p53 Agonism Beta-lactamase Assay, Phase 2 (AID 2283591);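 also: compound exposure lasted 16 h at 37 °C; actives lower the ATP signal meaning cytotoxicity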
In short: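 HCT-116 p53-bla cells (4000/well) rested 5 h at 37C, then received compounds in DMSO (217-fold dilution) for 16 h at 37C, 5% CO2. After the CCF4 read, CellTiter-Glo was added; ATP luminescence was read after 30 min at room temperature.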

[9] = UKN5_HCS_SBAD2_cell_viability: Viability Assessment in the University of Konstanz (UKN) Leist Lab Neurite Outgrowth Assay in human iPSC-derived immature Dorsal Root Ganglia Neurons (UKN5) (AID 2284056; active = hit-call score of the fitted dose curve at least 0.9, where 1 is the maximum; inactive = score below 0.9)
In short: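 iPSC-derived immature peripheral neurons (SBAD2) seeded on Matrigel with CHIR99021, SU5402 and DAPT, dosed 1 h later for 24 h. Viability from Hoechst H-33342 and calcein-AM live staining, high-content imaging; bidirectional fit versus DMSO.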

[10] = UKN5_HCS_SBAD2_neurite_outgrowth: University of Konstanz (UKN) Leist Lab Neurite Outgrowth Assay in human iPSC-derived immature Dorsal Root Ganglia Neurons (UKN5) (AID 2284070; active = hit-call score of the fitted dose curve at least 0.9, where 1 is the maximum; inactive = score below 0.9); settings: actives raise or lower the signal
In short: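 SBAD2 iPSC-derived immature peripheral neurons on Matrigel, 100.000 cells/cm2, medium with CHIR99021 (1.5 uM), SU5402 (5 uM), DAPT (5 uM); compound added 1 h post-seeding for 24 h. Calcein-AM neurite area by high-content imaging; Hoechst H-33342 viability; bidirectional fit vs DMSO.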

[11] = UKN2_HCS_IMR90_neural_migration: University of Konstanz (UKN) Leist Lab Neural Crest Cell Migration Assay in human induced IMR90 Pluripotent Stem Cells (UKN2) (AID 2284204; active = hit-call score of the fitted dose curve at least 0.9, where 1 is the maximum; inactive = score below 0.9); settings: actives raise or lower the signal
In short: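 iPSC-derived IMR90 neural crest cells on PLO/laminin/fibronectin were seeded around silicone stoppers; after stopper removal, migration in N2-S medium with EGF and FGF ran 24 h before 24 h chemical exposure. Calcein-AM/Hoechst high-content imaging; bidirectional fit versus DMSO.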

[12] = UKN2_HCS_IMR90_cell_viability: Viability Assessment in the University of Konstanz (UKN) Leist Lab Neural Crest Cell Migration Assay in human induced IMR90 Pluripotent Stem Cells (UKN2) (AID 2284233; active = hit-call score of the fitted dose curve at least 0.9, where 1 is the maximum; inactive = score below 0.9;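 also: viability of neural crest cells differentiated from IMR90 iPSC measured by calcein-AM fluorescence imaging; cells exposed to compound for 24 h after a 24 h migration phase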)
In short: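 iPSC-derived (IMR90) neural crest cells seeded around silicone stoppers on PLO/laminin/fibronectin; after 24 h migration in N2-S with EGF/FGF, chemical added for 24 h. Calcein-AM/Hoechst stained 30 min, high-content imaged; bidirectional fit versus DMSO.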

[13] = molecular target: Thyroid hormone receptor alpha (Rattus norvegicus) + Thyroid hormone receptor beta (Rattus norvegicus) (UniProt P18113+P63059); test: TOX21_TR_LUC_GH3_Antagonist_Followup: Tox21 GH3 Thyroid Hormone Receptor Antagonism Luciferase Follow-Up Assay (AID 2283942)
In short: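 Rat pituitary GH3 cells with a TRα/TRβ-driven luciferase reporter, 5 h attachment, then 15 concentrations (92 uM to 5nM final) plus 1.0 nM T3 agonist, 24 h at 37C/5% CO2. ONE-Glo luminescence; signal change fitted against DMSO baseline.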

THRA (gene 7067) = THRA (gene 7067) (UniProt P10827); test: TOX21_TRA_COA_Antagonist_Followup_ratio: Tox21 Thyroid Hormone Receptor alpha Antagonism through Coactivator Recruitment Follow-Up Assay, Ratio (AID 2283953)
In short: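 520:495 nm emission ratio (excitation 340 nm) reports fluorescein-SRC-2 peptide recruitment to GST-TRα LBD by TR-FRET with Tb anti-GST antibody. Values were normalized to DMSO (0%) and T3 control wells (100%); loss of signal indicated antagonism.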

THRB (gene 7068) = THRB (gene 7068) (UniProt P10828); test: TOX21_TRB_COA_Antagonist_Followup_ratio: Tox21 Thyroid Hormone Receptor beta Antagonism through Coactivator Recruitment Follow-Up Assay, Ratio (AID 2283967)
In short: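 Cell-free TR-FRET coactivator recruitment with GST-tagged TRβ LBD (5.0 nM) and fluorescein-labeled SRC-2 peptide (200 nM) detected by terbium anti-GST antibody (2 nM). The 520:495 nm emission ratio was normalized to DMSO (0%) and T3 (100%).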

[14] = TOX21_TR_RXR_BLA_Antagonist_Followup_viability: Viability Assessment in the Tox21 Thyroid Hormone Receptor beta Retinoid X Receptor alpha (RXRa) Antagonism Beta-lactamase (BLA) Follow-Up Assay (AID 2283979)
In short: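 RXRa-UAS-bla HEK293T cells seeded 2,500/well in phenol red-free DMEM with 2% charcoal-stripped FBS, attached 5 h, then exposed to compounds at 11 concentrations in triplicate for 16 h at 37C/5% CO2. Viability read by CellTiter-Glo ATP luminescence; bidirectional fit versus DMSO.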

Measured: AC50

Cellular tumor antigen p53 (Homo sapiens), sequence (P04637 whole entry, looked up): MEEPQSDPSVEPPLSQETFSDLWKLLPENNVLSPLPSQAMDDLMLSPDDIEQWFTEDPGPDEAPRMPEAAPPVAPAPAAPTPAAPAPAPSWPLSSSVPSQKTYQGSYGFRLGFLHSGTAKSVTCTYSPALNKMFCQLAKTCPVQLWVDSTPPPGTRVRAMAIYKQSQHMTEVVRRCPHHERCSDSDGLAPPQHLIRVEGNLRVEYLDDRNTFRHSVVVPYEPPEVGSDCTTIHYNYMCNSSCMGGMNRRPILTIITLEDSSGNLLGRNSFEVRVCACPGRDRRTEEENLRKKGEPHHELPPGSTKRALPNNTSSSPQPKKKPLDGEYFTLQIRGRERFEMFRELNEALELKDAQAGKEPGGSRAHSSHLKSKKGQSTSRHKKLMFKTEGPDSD
THRA (gene 7067), sequence (P10827 whole entry, looked up, the tested form may be a part): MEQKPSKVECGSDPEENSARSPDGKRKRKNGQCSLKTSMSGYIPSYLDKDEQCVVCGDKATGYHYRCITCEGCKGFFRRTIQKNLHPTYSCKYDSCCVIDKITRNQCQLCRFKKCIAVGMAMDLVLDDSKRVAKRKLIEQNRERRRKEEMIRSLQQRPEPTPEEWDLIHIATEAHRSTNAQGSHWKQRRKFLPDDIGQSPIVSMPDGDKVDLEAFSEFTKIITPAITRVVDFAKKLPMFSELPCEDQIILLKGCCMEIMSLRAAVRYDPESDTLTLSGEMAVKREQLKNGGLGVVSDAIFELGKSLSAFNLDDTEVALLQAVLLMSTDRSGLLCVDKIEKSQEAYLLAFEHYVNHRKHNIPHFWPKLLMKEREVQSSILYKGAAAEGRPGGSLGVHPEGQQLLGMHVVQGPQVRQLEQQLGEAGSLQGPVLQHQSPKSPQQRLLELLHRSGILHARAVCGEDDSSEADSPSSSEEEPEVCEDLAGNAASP
THRB (gene 7068), sequence (P10828 whole entry, looked up, the tested form may be a part): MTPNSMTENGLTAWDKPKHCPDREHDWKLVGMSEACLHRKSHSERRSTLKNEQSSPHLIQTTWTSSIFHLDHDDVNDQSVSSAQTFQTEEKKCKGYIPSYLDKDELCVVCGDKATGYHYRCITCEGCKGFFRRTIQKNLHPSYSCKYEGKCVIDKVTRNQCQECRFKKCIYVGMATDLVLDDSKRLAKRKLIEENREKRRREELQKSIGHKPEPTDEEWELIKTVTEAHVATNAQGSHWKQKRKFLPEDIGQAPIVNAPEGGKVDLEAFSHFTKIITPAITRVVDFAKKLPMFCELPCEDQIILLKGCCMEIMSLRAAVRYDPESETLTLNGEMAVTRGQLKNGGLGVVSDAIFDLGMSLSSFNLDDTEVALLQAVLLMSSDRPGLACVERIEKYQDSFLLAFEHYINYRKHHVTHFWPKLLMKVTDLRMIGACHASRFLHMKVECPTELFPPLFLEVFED

C[C@]12CC[C@H]3[C@@H](CC=C4C[C@@H](O)CC[C@@]43C)[C@@H]1CC[C@@H]2O
inactive: [1] | [3] | [4] | [5] | [6]
active: [2] 43.5 µM

CNC(C)CC1CCCCC1 (configuration not stated)
inactive: [1] | [2] | [3] | [4] | [5]

N[C@@H](Cc1ccc(N(CCCl)CCCl)cc1)C(=O)O
active: [1] 26.6 µM and 25.6 µM | [3] 20.2 µM and 24.6 µM | [5] 32.6 µM and 29.2 µM | [7] 22.7 µM and 30.4 µM
inactive: [2] | [4] | [6]

CN1CC[C@]23c4c5ccc(O)c4O[C@H]2[C@@H](O)C=C[C@H]3[C@H]1C5
inactive: [8] | [6] | [9] | [10] | [11] | [12]

CCCCNCC(O)c1ccc(O)cc1 (configuration not stated)
inactive: [8] | [5] | [6] | [7]

CCCSC(=O)Cl
inactive: [8] | [6] | [7]

S=C(SSC(=S)N1CCCCC1)N1CCCCC1
inactive: [1] | [2] | [3] | [4] | [5] | [6] | [7]

CC(Cl)Cl
inactive: [1]

c1ccc2c(c1)[nH]c1cnccc12
inactive: [1] | [2] | [4] | [5] | [6] | [7]
active: [3] 46.1 µM

CC(C)NCC(O)c1ccccc1Cl (configuration not stated)
inactive: [1] | [2] | [3]

C=C[C@H]1CN2CC[C@H]1C[C@@H]2[C@@H](O)c1ccnc2ccccc12
inactive: [1] | [2] | [3] | [4] | [5] | [6] | [7]

c1cncc([C@@H]2CCCCN2)c1
inactive: [1] | [2]

CC(=O)[C@H]1CC[C@H]2[C@@H]3CC[C@@H]4C[C@H](O)CC[C@]4(C)[C@H]3CC[C@]12C
not listed: [8] | [9] | [10] | [11] | [12]
inactive: all other assays above

N#CC(C#N)=Cc1ccc(O)c(O)c1
inactive: [1] | [2] | [3] | [4] | [5] | [6] | [7]

C[C@]12CC[C@H](OS(=O)(=O)O)CC1=CC[C@@H]1[C@@H]2CC[C@]2(C)C(=O)CC[C@@H]12
inactive: [1] | [2] | [3] | [4] | [5] | [6] | [7]

S=C=Nc1cccc2ccccc12
active: [1] 38.5 µM | [7] 32.4 µM
inactive: [2] | [3] | [4] | [5] | [6]

CN(C)S(=O)(=O)N(SC(F)(Cl)Cl)c1ccccc1
inactive: [2] | [3]
active: [1] 26.3 µM | [4] 86.8 µM | [5] 32.3 µM | [6] 86.8 µM | [7] 48.6 µM

Source: PubChem BioAssay (EPA / NIEHS)
